ALDH1A1 inh = qHTS Assay for Inhibitors of Aldehyde Dehydrogenase 1 (ALDH1A1). Aldehyde dehydrogenase 1A1 (Homo sapiens), P00352. Purified ALDH1A1, NADH fluorescence, propionaldehyde substrate. Potency, µM (highest dose often 75.3 µM), for the others: at the top dose activity, negative = inhibition, actives largely listed as inhibitors. hit rate 7.3% among 220,000;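 note: plate controls were no enzyme wells and a reference inhibitor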
Target sequence (P00352 whole entry, looked up): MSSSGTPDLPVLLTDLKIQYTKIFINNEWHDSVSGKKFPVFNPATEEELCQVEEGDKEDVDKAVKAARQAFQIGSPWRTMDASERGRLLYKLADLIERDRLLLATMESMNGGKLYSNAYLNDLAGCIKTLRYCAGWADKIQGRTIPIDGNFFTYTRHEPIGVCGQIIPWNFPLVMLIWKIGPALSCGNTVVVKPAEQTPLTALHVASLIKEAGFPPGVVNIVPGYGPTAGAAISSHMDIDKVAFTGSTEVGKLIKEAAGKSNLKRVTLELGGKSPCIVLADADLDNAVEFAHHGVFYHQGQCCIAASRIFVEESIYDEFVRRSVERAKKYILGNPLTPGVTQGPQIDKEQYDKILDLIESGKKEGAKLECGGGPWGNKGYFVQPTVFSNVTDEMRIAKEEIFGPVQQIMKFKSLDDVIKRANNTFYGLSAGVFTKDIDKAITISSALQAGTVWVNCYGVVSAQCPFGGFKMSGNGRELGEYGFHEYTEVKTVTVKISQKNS
LMNA splice mod = qHTS Assay for Modulators of Lamin A Splicing. hit rate 0.01% among 200,000. HeLa LMNA splicing GFP/RFP minigene ratio, 48 h. Potency, µM (highest dose often 46.1 µM), for the others: at the highest dose ratio change, negative = inhibition, actives largely listed as inhibitors. AID 1487, 2009; active = well fitted inhibition curve with a large enough effect in the signal ratio, with a control signal flat, not every such curve was filed as active; inconclusive = small, poorly fitted or top-dose-only effect, or effect the other way, or a change in a side signal; the % refers to the signal ratio; note: % is set by controls: 0 for no effect and ±100 for the full control effect
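S3 HeLa cells stably expressing lamin A-EGFP splicing minigene plus DsRed2, 600 cells/well, 48 h compound exposure at 37C. Laser-scanning cytometry; analysed as GFP (500-530 nm)/RFP (575-640 nm) total intensity ratio; 0.5% DMSO vehicle.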
HTT ATP protect = qHTS Multiplex Assay to Identify Dual Action Probes in a Cell Model of Huntington: Cytoprotection (ATP); hit rate 0.14% among 230,000; PC12 HTT-Q103 induced, cytoprotection, ATP luminescence, 40 h; Potency, µM (highest dose often 56.4 µM), for the others: cytoprotection (ATP increase), usual class: activators; active = well fitted curve in the direction sought with a large enough effect; inconclusive = small, poorly fitted or top-dose-only effect, or another doubt; inactive = no such curve, though single readings can be large; an effect the other way counts as inactive or inconclusive; note: % of control where 0% means no effect; nearly all actives have a fitted effect of over 45% in size
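PC12 cells stably carrying ecdysone-inducible Htt exon 1 (Q103)–GFP were induced with 100 nM tebufenozide (final) alongside library compounds in a dose series. Cytoprotection was scored as retained ATP by ATPlite luminescence.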
HPGD inh = qHTS Assay for Inhibitors of HPGD (15-Hydroxyprostaglandin Dehydrogenase). purified HPGD, NADH fluorescence kinetic, PGE2 substrate. Potency, µM, inactives show at the top dose activity change, negative = inhibition, usual class: inhibitors. hit rate 4.3% among 150,000; note: % is set by controls: 0 for no effect and ±100 for the full control effect
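20 nM HPGD preincubated 15 min at room temperature with compound in 50 mM Tris-HCl pH 8, 0.01% Tween 20. Started with 1 mM NAD+ and 30 uM prostaglandin E2; NADH fluorescence (360/450 nm) read 5 times over 30-s intervals, last minus first.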
JMJD2E inh = qHTS Assay for Inhibitors of Human Jumonji Domain Containing 2E (JMJD2E); Lysine-specific demethylase 4E (Homo sapiens), B2RXH2; JMJD2E catalytic domain, FDH-coupled NADH fluorescence (FDH is formaldehyde dehydrogenase); Potency, µM (doses to about 57.1 µM), for inactives: at the top dose activity change, negative = inhibition, hits mostly inhibitors; hit rate 1.6% among 230,000; AID 2147, 2009;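 note: 0% = wells with enzyme and -100% = buffer wells without enzyme; nearly all actives have a fitted effect of over 50% in size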
Target sequence (B2RXH2 1-337 limits assumed): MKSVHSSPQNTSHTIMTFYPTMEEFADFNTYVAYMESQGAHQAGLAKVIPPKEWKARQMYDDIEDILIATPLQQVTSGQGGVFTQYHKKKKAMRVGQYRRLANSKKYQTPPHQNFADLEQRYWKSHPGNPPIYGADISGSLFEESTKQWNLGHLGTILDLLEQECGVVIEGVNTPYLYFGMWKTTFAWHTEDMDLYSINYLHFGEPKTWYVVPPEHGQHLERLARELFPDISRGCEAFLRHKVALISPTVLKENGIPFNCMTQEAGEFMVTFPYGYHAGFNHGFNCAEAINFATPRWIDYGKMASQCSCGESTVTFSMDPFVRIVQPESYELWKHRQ
HTT aggregate = qHTS Multiplex Assay to Identify Dual Action Probes in a Cell Model of Huntington: Aggregate Formation (GFP); hit rate 1.1% among 220,000; AID 1688, 2009; Potency, µM (top dose mostly 46.1 µM), without a hit: at the top dose activity change, negative = inhibition, hits mostly inhibitors; PC12 HttQ103-GFP aggregates, Acumen cytometry, 40 h; active = well fitted curve in the direction sought with a large enough effect; inconclusive = small, poorly fitted or top-dose-only effect, or another doubt; inactive = no such curve, though single readings can be large; an effect the other way counts as inactive or inconclusive; note: % is set by controls: 0 for no effect and ±100 for the full control effect; nearly all actives have a fitted effect of over 60% in size
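Aggregate formation scored by laser-scanning cytometer (488 excitation, 500–530 emission) in lysed PC12 cells expressing Q103-GFP after 100 nM tebufenozide induction; library tested in dose series, with ATPLite reagent added in the multiplex.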
Starred values were filed as active, the others as inactive; ? = inconclusive; . = not tested or not shown; [ ] = another dose, or the depositor's remark. Rows were chosen to be rich in hits. Some 9.2% of all compounds tested hit in one or more screens of this group. Unless noted, calls come from the whole dose curve; as a rule, active = well fitted inhibition curve with a large enough effect (not every such curve was filed as active); inconclusive = small, poorly fitted or top-dose-only effect, or another doubt; inactive = no such curve, though single readings can be large or run the other way. Potency is the fitted concentration of half-maximal effect.

SMILES | ALDH1A1 inh | LMNA splice mod | HTT ATP protect | HPGD inh | JMJD2E inh | HTT aggregate
CCN(Cc1ccccc1)S(=O)(=O)c1ccc(S(=O)(=O)N(Cc2ccccn2)Cc2ccco2)cc1 | 13.2% | 8.1% | -13.9% | -5.2% | 0.7% | -9.0%
CCOC(=O)N1CCc2c(sc3ncn(C)c(=O)c23)C1 | . | . | 13.3%[10 µM] | . | -0.1% | 5.7%[9.22 µM]
O=C(Nc1ccccc1Br)C(=O)N1CCCC1 | 1.9% | -5.9% | 21.2%[10 µM] | -0.6% | 6.2% | -8.1%
C=CC[C@@H]1C=C[C@H](Oc2ccc(C)cc2)[C@H](COC(=O)NCc2cccc3ccccc23)O1 | -3.9%[13.5 µM] | . | -8.6%[10 µM] | . | . | .
Cc1nn(-c2ccccc2)c(C)c1/C=N/N1CCN(Cc2ccccc2)CC1 | -1.0% | . | -34.1% | -1.2% | -2.4% | .
CCOC(=O)c1sc(NC(=O)c2ccco2)nc1-c1ccccc1 | -2.0% | -8.8% | -2.0%[10 µM] | -12.2% | ? | -13.5%
Cc1ccc(-n2c(SCc3ccc(C(=O)O)cc3)nnc2-c2ccncc2)cc1 | . | . | 3.9%[10 µM] | . | -0.2% | -8.2%[9.22 µM]
Cc1c(CCOC(=O)C23CC4CC(CC(C4)C2)C3)sc[n+]1CC#N | 12.6µM* | . | 0.1% | . | -10.3% | 9.7%
CCOc1ccc(NC(=O)CN2CC(c3ccccc3)CC2=O)cc1 (stereo not given) | 4.1% | -6.7% | 13.8%[10 µM] | -7.4% | -0.9% | -7.5%
Cc1cc(O)c(C)c(O)c1C(=O)O | -0.8% | . | -11.4% | -4.4% | 1.1% | .
CCOC(=O)c1cnc(-n2nc(C)cc2C)nc1NNc1nc(C)cc(C)n1 | 11.4% | . | 17.9%[10 µM] | . | -7.2% | 4.4%[9.22 µM]
CCNc1ccc(S(=O)(=O)N(C)C)cc1NCC(=O)Nc1ccccc1F | 20µM* | -8.7% | 9.2%[10 µM] | -0.2% | -0.4% | -11.9%
Cc1ncc(CO)c(/C=N/NC(=O)c2cc(O)c(O)c(O)c2)c1O | ? | -3.7%[46 µM] | 12.8%[10 µM] | . | 12.6µM* | 8.4%
COC(=O)NC1(C(F)(F)F)C(=O)Nc2c1c(=O)n(C)c(=O)n2C (stereo not given) | 9.1% | ? | 4.3%[10 µM] | . | 4.3% | 6.1%
O=C(CNC(=O)c1ccccc1Cl)N/N=C/c1ccc([N+](=O)[O-])s1 | 5.2% | ? | 13.8%[10 µM] | -8.6% | -8.9% | 11.2µM*
Cc1nnn(C23CC4CC(CC(C(=O)NN)(C4)C2)C3)n1 | 1.41µM* | -5.3% | . | 2.3% | 29.1% | 3.4%
CC/C(=N/NC(=O)c1ccccc1)c1ccc(OCCN2CCOCC2)cc1 | 10µM* | 4.2% | . | -23.1% | -3.7% | -6.0%
Cc1c(Cl)cccc1NC(=S)NNc1ncc(C(F)(F)F)cc1Cl | 14.1µM* | 1.4% | -63.9% | -11.3% | 2.9% | 12.6µM*
CN(C)c1ccc(-c2nc(NCCc3cnc[nH]3)c3ccccc3n2)cc1 | ? | ? | -107.6% | . | . | .
CCCCN1C(=O)CN(C2CCCCCC2)C(=O)C1c1ccc(OCC)c(OC)c1 (stereo not given) | . | -0.9%[46 µM] | . | . | . | .
CCN1CCN(CCCNC(=O)Cn2c(-c3cccs3)cc3cc(F)ccc32)CC1 | . | -12.3%[46 µM] | . | . | . | .
Cc1cccc(NC2=C(NC(=O)c3ccccc3)C(=O)c3ccccc3C2=O)c1 | 25.1µM* | ? | -9.2%[10 µM] | ? | -17.0% | -32.2%
Cc1cc(C(F)(F)F)c2c(=O)[nH]c(=O)n(Cc3ccccc3)c2n1 | 10.6% | 6.4% | -3.7% | 10µM* | 0.0% | -1.2%
COc1ccc(C=O)cc1COc1c(F)c(F)cc(F)c1F | ? | 1.9% | 10.1% | -13.9% | 0.3% | 5.7%
NC(=O)c1ccc(N=Cc2ccc([N+](=O)[O-])s2)cc1 | 20µM* | ? | . | -5.2% | 22.4µM* | ?
SMILES | ALDH1A1 inh | LMNA splice mod | HTT ATP protect | HPGD inh | JMJD2E inh | HTT aggregate
CCOC(=O)N/N=C1/C[C@@H](O)[C@@H](O)[C@@H]2[C@@H]3C(=O)N(C(C)(C)C)C(=O)[C@H]3CC[C@@H]12 | 9.9%[13.5 µM] | . | 4.1%[10 µM] | . | . | .
C#CCN1C(=O)C(O)(CC(=O)/C=C/c2ccco2)c2ccccc21 (stereo not given) | 1.58µM* | ? | -25.9% | . | -1.0% | -2.1%
CCc1cc(C(=O)Cc2ccc(F)cc2)c(O)cc1O | -1.0% | ? | -10.3%[10 µM] | -19.4% | ? | ?
COc1cccc(CNCCCSc2nnnn2C)c1 | . | 13.6%[46 µM] | . | . | . | .
O=C(CN1C(=O)c2ccccc2C1=O)NN1C(=O)c2ccccc2C1=O | 2.82µM* | -5.6% | -23.7% | -26.4% | ? | 3.3%
CCOC(=O)CSc1nc2ccccc2c(=O)n1CC1CCCC1 | ? | -7.7% | 6.9%[10 µM] | -9.3% | -0.3% | -7.2%
Cc1cc(=O)n2c(C(=O)Nc3ccc(C)c(C)c3)c(C(=O)Nc3ccccc3)sc2n1 | ? | ? | -28.0% | . | -4.1% | 3.6%
O=C(c1ccc(S(=O)(=O)N2CCCCC2)cc1)N1CCN(CCN2C(=O)c3cccc4cccc(c34)C2=O)CC1 | 0.631µM* | ? | -62.1% | . | 310.4% | -21.0%
Cc1cccc(NC(=S)Nn2cnnc2)c1C | 7.94µM* | . | . | . | 4.7% | .
O=C(N/N=C/C1C(c2ccccc2)C1(Cl)Cl)c1cccc(Br)c1 (stereo not given) | 11.2µM* | -10.3% | -20.7% | -11.2% | -16.5% | -5.7%
COc1cc2c(cc1NC(=O)COC(=O)Cn1cnc3ccccc31)oc1ccccc12 | 11.2µM* | ? | -22.5%[10 µM] | ? | ? | -20.3%
Cc1cc(C)c(/C=C/c2onc(C)c2S(=O)(=O)N2CCC(C(=O)N3CCN(c4ccc(Cl)cc4)CC3)CC2)c(C)c1 | . | 9.0%[46 µM] | . | . | . | .
COc1ccccc1CNC(=O)/C=C/c1ccc(Br)o1 | 12.6µM* | . | -27.8% | . | -11.7% | -12.0%
C/C(CC1(O)C(=O)N(Cc2ccccc2)c2ccccc21)=N\O (stereo not given) | 1.58µM* | 6.4% | -9.7% | -16.5% | 2.1% | 22.2%
O=C(O)CC(O)CC(O)/C=C/c1c(C2CC2)nc2ccccc2c1-c1ccc(F)cc1 (stereo not given) | . | ? | -254.4% | . | . | -37.8%
Cc1nnc(NC(=O)CSc2cn(CCNC(=O)c3ccccc3)c3ccccc23)s1 | 1.58µM* | ? | -12.3% | -0.8% | -11.2% | 5.6%
Cc1ccc(-c2nc(Nc3cccc(C)c3)sc2CC(=O)O)cc1 | ? | . | 13.2%[10 µM] | . | ? | -12.4%[9.22 µM]
Cc1csc(=N)n1CC(=O)N1CCc2ccccc21 | 25.1µM* | -0.9% | 13.7% | -4.2% | 9.6% | -4.0%
O=C1NC(c2cccc(Br)c2)=N/C1=C\c1ccco1 | 11.2µM* | -11.6% | 15.1%[10 µM] | ? | -6.4% | -15.5%
Cc1cc(C)cc(NC(=O)COc2ccc(C(=S)N3CCOCC3)cc2)c1 | 8.9% | -9.5%[46 µM] | . | . | 2.0% | 2.7%

From PubChem
